# Assay results: PubChem BioAssay (Tox21)
# Values without a mark were called inactive. Records with an inconclusive call do not appear. Where a call stands in place of a potency, no number is given. Calls of active or inactive are those of the source. Unless noted, the call rests on the fitted dose curve.
# Legend:
# [1] = Nuclear factor erythroid 2-related factor 2/antioxidant responsive element (Nrf2/ARE) small molecule agonists: qHTS cell viability counter screen in human keratinocytes (AID 1919968; active means well fitted curve in the direction sought with a large enough effect in the repeat runs; an effect the other way counts as inactive or inconclusive; further: nearly all actives have a fitted effect of over 55% in size)
# Procedure, shortened: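 HaCaT ARE reporter line, 1,500 cells/well; 5 h settle, 37 C/5% CO2; cpd in DMSO pinned; 23 h exposure; CellTiter-Fluor, 1 h; fluorescence.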
# [2] = Nuclear factor erythroid 2-related factor 2/antioxidant responsive element (Nrf2/ARE) small molecule agonists: luciferase reporter gene qHTS assay in human keratinocytes (AID 1919969); further: nearly all actives have a fitted effect of over 35% in size; further: potency means the concentration at half of the fitted maximal effect
# [3] = target: Gonadotropin-releasing hormone receptor (Homo sapiens) (UniProt P30968); experiment: Human gonadotropin-releasing hormone receptor (GnRHR) small molecule agonists, calcium flux assay in GnRHR-HEK293 cells (AID 1920063); further: nearly all actives have a fitted effect of over 35% in size
# Procedure, shortened: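 GnRHR-HEK293, 1500 cells/well, 18 h 37 C/5% CO2; Ca dye 1 h 37 C; cpd pinned (DMSO), agonist mode; kinetic FL 480/540, 3 min, 1 s reads; 15 conc, n=3.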
# [4] = target: KiSS-1 receptor (Homo sapiens) (UniProt Q969F8); experiment: Human kisspeptin (KISS1R) small molecule agonists, calcium flux assay in KISS1R-HEK293 cells (AID 1920064; active means well fitted curve in the direction sought with a large enough effect in the repeat runs; an effect the other way counts as inactive or inconclusive)
# Procedure, shortened: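 Stable human KISS1R HEK293 line; 18 h plating, 37 C/5% CO2; calcium dye 1 h 37 C; compound pin transfer; kinetic fluorescence Ex/Em 480/540, 3 min.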
# [5] = G protein-coupled receptor (GPCR) small molecule agonists, calcium flux assay: HEK293 wild type cell line counter screen (AID 1920065)
# Procedure, shortened: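 Kinetic fluorescence at Ex/Em 480/540, recorded every second over 3 min, served as the read-out after compound addition. Each compound was tested at 15 concentrations in triplicate on cells pre-loaded with calcium dye for 1 h.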
# [6] = p53 small molecule agonists, cell-based qHTS assay with human liver microsomes (AID 1963577);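 further: p53 response element beta-lactamase reporter cells with liver microsomes plus NADPH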
# Procedure, shortened: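 HLM-supplemented p53RE-bla reporter assay: 16 h compound exposure at 37 C, microsomes and NADPH each 0.5 mg/mL final, read by fluorescence intensity.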
# [7] = p53 small molecule agonists, cell-based qHTS assay with rat liver microsomes (AID 1963578)
# Procedure, shortened: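 Quantitative HTS of the Tox21 10K library: p53RE-bla cells, rat liver microsomes plus NADPH at 0.5 mg/mL final each, 16 h at 37 C, beta-lactamase fluorescence detection.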
# [8] = p53 small molecule agonists, cell-based qHTS assay with human liver microsomes: qHTS cell viability counter screen (AID 1963579); further: nearly all actives have a fitted effect of over 45% in size
# Procedure, shortened: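 Viability of p53RE-bla cells is measured as CellTiter-Glo luminescence following a 16 h, 37 C incubation with compound, liver microsomes from human donors and NADPH.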
# [9] = p53 small molecule agonists, cell-based qHTS assay with rat liver microsomes: qHTS cell viability counter screen (AID 1963580); further: nearly all actives have a fitted effect of over 45% in size
# Procedure, shortened: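 HCT-116 p53RE-bla, 4,000 cells/well, 5 h pre-incubation; cpd + rat liver microsomes 0.5 mg/mL + NADPH 0.5 mg/mL (final); 16 h, 37 C; CellTiter-Glo, 30 min RT; luminescence.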
# [10] = p53 small molecule agonists, cell-based qHTS assay: qHTS cell viability counter screen (AID 1963581); further: nearly all actives have a fitted effect of over 45% in size
# Procedure, shortened: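 HCT-116 p53RE-bla cells, 4,000/well, plated 5 h before compound pin transfer; 16 h at 37 C; bla substrate 2 h RT; then CellTiter-Glo, 30 min RT, luminescence.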
# [11] = p53 small molecule agonists, cell-based qHTS assay (AID 1963582; active means well fitted activation curve with a large enough effect in the signal ratio in the repeat runs, not every such curve was filed as active; the % refers to the signal ratio)
# Procedure, shortened: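 Reporter line: p53RE-bla. Pre-incubation 5 h, 37 C, 5% CO2; compound (DMSO, pin tool) 16 h, 37 C; B/G FRET substrate 2 h RT; fluorescence intensity read.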
# [12] = target: 5-hydroxytryptamine receptor 2A (Homo sapiens) (UniProt P28223); experiment: 5-hydroxytryptamine receptor 2A (HTR2A) small molecule antagonists, cell-based qHTS assay (AID 1963586); further: nearly all actives have a fitted effect of over 45% in size
# Procedure, shortened: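 Antagonist-mode intracellular calcium assay: DOI (4 nM) added after 5 min compound pre-incubation at room temperature to dye-loaded HTR2A-CHO cells. Fluorescence followed for 3 min, sampled every second.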
# [13] = target: 5-hydroxytryptamine receptor 2A (Homo sapiens) (UniProt P28223); experiment: 5-hydroxytryptamine receptor 2A (HTR2A) small molecule agonists, cell-based qHTS assay (AID 1963587); further: nearly all actives have a fitted effect of over 30% in size
# Procedure, shortened: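 Kinetic calcium-flux fluorescence (2 min, 1 sec intervals) after compound addition in agonist mode. HTR2A-CHO cells were cultured 18 h, then dye-loaded 1 h at 37 C.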
# [14] = target: Muscarinic acetylcholine receptor M1 (Homo sapiens) (UniProt P11229); experiment: Cholinergic receptor muscarinic 1 (CHRM1) small molecule agonists, cell-based qHTS assay (AID 1963589); further: nearly all actives have a fitted effect of over 35% in size
# Procedure, shortened: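 Human M1 in stable CHO line; 18 h plating, 1 h dye load 37 C; cpd added (agonist mode); Ca2+ fluorescence kinetic read, 1 s intervals; 15 conc, 3 runs.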
# [15] = cAMP Responsive Elements (CRE) small molecule agonists, cell-based qHTS assay (AID 1963590)
# Procedure, shortened: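 HEK 293T CRE-bla, 2,000 cells/well, 18 h preincubation 37 C/5% CO2; cpds (DMSO) pinned, 3 h; LiveBLAzer B/G FRET substrate, 2 h RT.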
# [16] = target: Beta-2 adrenergic receptor (Homo sapiens) (UniProt P07550); experiment: Adrenergic beta2 receptor (ADRB2) small molecule antagonists, cell-based qHTS assay (AID 1963592); further: series mostly up to about 92 µM; nearly all actives have a fitted effect of over 50% in size
# Procedure, shortened: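 Cells (CHO, stable ADRB2 overexpression) incubated 18-20hr at 37C; compounds added from DMSO; agonist mix (1nM isoproterenol, 100uM IBMX, 25uM Ro-20-1724) added; 0.5hr RT; d2-cAMP and anti-cAMP-cryptate added; 1hr RT; 665/615 nm read.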
# [17] = target: D(2) dopamine receptor (Homo sapiens) (UniProt P14416); experiment: Dopamine D2 receptor (DRD2) small molecule agonists, cell-based qHTS assay (AID 1963594); further: nearly all actives have a fitted effect of over 35% in size
# Procedure, shortened: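 cAMP accumulation in DRD2-HEK293 cells measured by HTRF after 1 h detection; compounds added 10 min before NKH477 (200nM […]) forskolin-analogue stimulation, 30 min at room temperature, with Ro20-1724 present at 0.1 mM final.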
# [18] = target: D(2) dopamine receptor (Homo sapiens) (UniProt P14416); experiment: Dopamine D2 receptor (DRD2) small molecule antagonists, cell-based qHTS assay (AID 1963595; active means well fitted inhibition curve with a large enough effect in the signal ratio in the repeat runs, with a control signal flat; the % refers to the signal ratio)
# Procedure, shortened: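 Stable D2 receptor HEK293 line, 24 h after seeding. Compound preincubated 10 min, then quinpirole (12 nM) with forskolin analogue NKH477 (200 nM), 30 min, room temperature. Detection by time-resolved FRET of cAMP.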
# [19] = target: Muscarinic acetylcholine receptor M1 (Homo sapiens) (UniProt P11229); experiment: Cholinergic receptor muscarinic 1 (CHRM1) small molecule antagonists, cell-based qHTS assay (AID 1963588); further: nearly all actives have a fitted effect of over 40% in size
# Procedure, shortened: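 CHRM1-CHO calcium-flux assay, antagonist mode. Cells were seeded 18 h, dye-loaded 1 h at 37 C and given compound for 5 min at RT, then acetylcholine was added at 50nM. FDSS fluorescence was read 3 min; 15 concentrations, three runs.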
# [20] = cAMP Responsive Elements (CRE) small molecule antagonists, cell-based qHTS assay (AID 1963591; active means well fitted inhibition curve with a large enough effect in the signal ratio in the repeat runs, not every such curve was filed as active; the % refers to the signal ratio)
# Procedure, shortened: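 Beta-lactamase reporter read by FRET substrate (LiveBLAzer B/G) after 2 h at room temperature. CRE-bla HEK293T cells had received compound plus 0.25 uM (final) NKH477 for 3 h at 37 °C.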
# Chain of D(2) dopamine receptor (Homo sapiens) (P14416 whole entry, looked up): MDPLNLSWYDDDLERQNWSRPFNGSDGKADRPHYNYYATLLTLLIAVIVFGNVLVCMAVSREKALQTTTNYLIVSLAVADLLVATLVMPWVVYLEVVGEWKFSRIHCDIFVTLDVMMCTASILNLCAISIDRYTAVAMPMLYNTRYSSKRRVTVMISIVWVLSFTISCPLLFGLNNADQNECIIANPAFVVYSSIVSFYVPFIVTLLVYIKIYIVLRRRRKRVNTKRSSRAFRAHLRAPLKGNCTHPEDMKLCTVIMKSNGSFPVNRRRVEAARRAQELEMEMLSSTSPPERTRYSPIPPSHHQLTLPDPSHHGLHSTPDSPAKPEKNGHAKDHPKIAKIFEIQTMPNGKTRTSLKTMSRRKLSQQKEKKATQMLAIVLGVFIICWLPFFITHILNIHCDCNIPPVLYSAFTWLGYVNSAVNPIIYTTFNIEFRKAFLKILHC
# Chain of Beta-2 adrenergic receptor (Homo sapiens) (P07550 whole entry, looked up): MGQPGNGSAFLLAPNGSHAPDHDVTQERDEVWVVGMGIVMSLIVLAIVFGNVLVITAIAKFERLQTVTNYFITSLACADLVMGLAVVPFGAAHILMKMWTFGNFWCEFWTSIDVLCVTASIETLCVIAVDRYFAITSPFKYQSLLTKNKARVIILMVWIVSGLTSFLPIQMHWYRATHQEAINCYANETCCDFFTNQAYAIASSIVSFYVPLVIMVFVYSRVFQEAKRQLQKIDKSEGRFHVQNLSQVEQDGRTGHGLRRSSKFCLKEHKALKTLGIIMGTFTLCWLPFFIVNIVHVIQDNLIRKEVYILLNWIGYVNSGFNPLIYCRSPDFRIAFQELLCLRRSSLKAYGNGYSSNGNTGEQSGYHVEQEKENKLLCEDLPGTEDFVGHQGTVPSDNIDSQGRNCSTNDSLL
# Chain of Gonadotropin-releasing hormone receptor (Homo sapiens) (P30968 whole entry, looked up): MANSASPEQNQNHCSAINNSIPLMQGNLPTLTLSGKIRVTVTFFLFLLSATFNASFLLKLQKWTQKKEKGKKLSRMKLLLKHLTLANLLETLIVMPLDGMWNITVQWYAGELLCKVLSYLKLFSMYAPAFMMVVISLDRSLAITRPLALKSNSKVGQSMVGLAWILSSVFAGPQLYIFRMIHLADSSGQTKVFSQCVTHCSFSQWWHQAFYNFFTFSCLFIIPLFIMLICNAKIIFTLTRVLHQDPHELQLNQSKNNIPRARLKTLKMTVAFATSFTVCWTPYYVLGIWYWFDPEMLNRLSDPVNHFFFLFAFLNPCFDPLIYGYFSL
# Chain of KiSS-1 receptor (Homo sapiens) (Q969F8 whole entry, looked up): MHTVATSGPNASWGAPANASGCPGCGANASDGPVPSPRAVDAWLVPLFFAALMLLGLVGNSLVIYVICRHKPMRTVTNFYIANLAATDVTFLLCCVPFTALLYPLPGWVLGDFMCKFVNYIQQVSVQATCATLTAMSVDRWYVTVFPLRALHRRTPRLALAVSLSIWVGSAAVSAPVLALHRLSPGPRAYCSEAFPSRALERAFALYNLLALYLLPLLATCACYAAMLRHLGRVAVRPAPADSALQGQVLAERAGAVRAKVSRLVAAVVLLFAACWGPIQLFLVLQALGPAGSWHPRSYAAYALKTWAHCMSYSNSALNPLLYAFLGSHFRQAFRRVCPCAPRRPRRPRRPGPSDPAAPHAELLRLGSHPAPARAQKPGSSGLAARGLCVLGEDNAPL
# Chain of Muscarinic acetylcholine receptor M1 (Homo sapiens) (P11229 whole entry, looked up): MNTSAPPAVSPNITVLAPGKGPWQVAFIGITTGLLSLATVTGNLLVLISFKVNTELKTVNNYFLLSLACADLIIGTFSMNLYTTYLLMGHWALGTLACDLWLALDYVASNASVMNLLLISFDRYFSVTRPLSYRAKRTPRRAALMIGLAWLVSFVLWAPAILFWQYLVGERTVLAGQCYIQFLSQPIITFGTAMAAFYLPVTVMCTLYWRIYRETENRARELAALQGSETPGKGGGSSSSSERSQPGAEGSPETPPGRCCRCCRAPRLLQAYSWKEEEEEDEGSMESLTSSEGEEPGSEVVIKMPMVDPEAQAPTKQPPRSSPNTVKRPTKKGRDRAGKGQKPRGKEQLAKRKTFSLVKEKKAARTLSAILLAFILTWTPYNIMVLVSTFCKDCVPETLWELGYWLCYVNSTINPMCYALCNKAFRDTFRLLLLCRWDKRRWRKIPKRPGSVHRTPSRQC
# Chain of 5-hydroxytryptamine receptor 2A (Homo sapiens) (P28223 whole entry, looked up): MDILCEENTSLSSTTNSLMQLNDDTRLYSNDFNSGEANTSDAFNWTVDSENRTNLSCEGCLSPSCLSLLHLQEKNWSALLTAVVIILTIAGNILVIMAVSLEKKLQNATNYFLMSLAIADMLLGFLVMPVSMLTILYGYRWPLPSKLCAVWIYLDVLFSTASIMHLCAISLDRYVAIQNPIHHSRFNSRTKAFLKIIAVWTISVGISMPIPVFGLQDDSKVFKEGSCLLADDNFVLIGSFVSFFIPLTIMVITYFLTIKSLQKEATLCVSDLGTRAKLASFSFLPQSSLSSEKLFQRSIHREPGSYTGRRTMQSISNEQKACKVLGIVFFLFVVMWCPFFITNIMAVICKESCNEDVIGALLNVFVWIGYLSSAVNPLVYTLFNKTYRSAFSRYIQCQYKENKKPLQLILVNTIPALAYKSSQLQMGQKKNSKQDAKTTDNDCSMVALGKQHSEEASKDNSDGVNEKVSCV
SMILES,Potency [1],Potency [2],Potency [3],outcome [4],outcome [5],Potency [6],Potency [7],Potency [8],Potency [9],Potency [10],Potency [11],Potency [12],Potency [13],Potency [14],Potency [15],Potency [16],Potency [17],Potency [18],Potency [19],Potency [20]
O=C(O)c1ccccc1Cl,inactive,inactive,inactive,inactive,inactive,inactive,inactive,inactive,inactive,inactive,inactive,inactive,inactive,inactive,inactive,inactive,inactive,inactive,,
COC(=O)c1ccc(I)cc1S(=O)(=O)NC(=O)Nc1nc(C)nc(OC)n1,inactive,inactive,inactive,inactive,inactive,inactive,inactive,inactive,inactive,inactive,inactive,inactive,inactive,inactive,inactive,inactive,inactive,inactive,,
CCC(Cc1ccccc1)(C(=O)c1ccc(N2CCOCC2)cc1)N(C)C (centres undefined),inactive,68.6 µM (active),inactive,inactive,inactive,inactive,inactive,inactive,inactive,inactive,inactive,inactive,inactive,inactive,,inactive,inactive,,,
CCNc1nc(NC(C)(C)C)nc(OC)n1,inactive,inactive,inactive,inactive,inactive,inactive,inactive,inactive,inactive,inactive,inactive,inactive,inactive,,inactive,inactive,inactive,inactive,inactive,
CCC(CC)(CC(=O)Nc1cccc(/C=C/c2nc(C3CCC3)cs2)c1)C(=O)O,inactive,inactive,inactive,inactive,inactive,inactive,inactive,inactive,inactive,inactive,inactive,inactive,inactive,,,inactive,inactive,inactive,inactive,
CC(C)(C)c1cc(CCC(=O)NCCCCCCNC(=O)CCc2cc(C(C)(C)C)c(O)c(C(C)(C)C)c2)cc(C(C)(C)C)c1O,inactive,inactive,inactive,inactive,inactive,inactive,inactive,inactive,inactive,inactive,inactive,inactive,inactive,inactive,,,inactive,inactive,,
C=CCOc1nc(OCC=C)nc(OCC=C)n1,inactive,inactive,inactive,inactive,inactive,inactive,inactive,inactive,inactive,inactive,inactive,inactive,inactive,inactive,,inactive,inactive,inactive,,inactive
CO[Si](OC)(OC)OC,inactive,inactive,inactive,inactive,inactive,inactive,inactive,inactive,inactive,inactive,inactive,inactive,inactive,inactive,inactive,inactive,,inactive,,inactive
